From ChEMBL document CHEMBL3988442, “University of Dundee, Small-Polar-MMV Screening Library” (2021)
Among all 48,000 compounds or so, about 13,000 (27%) showed an effect of 50% or more. The list shows a part of the results.

Test system: Wolbachia pipientis
Experiment: Anti-Wolbachia Cell-Based Screen
Format: functional
Set-up: scale not given: in the data most compounds retested in dose-response had high values
Details: 5 µM

SMILES | Percent Effect
Cl.Fc1cccc(F)c1Cn1c(C2CCCNC2)cc2cccnc21 (configuration not stated) | 125.8%
COC(=O)[C@@H]1Cc2ncn(C)c2CN1S(=O)(=O)c1ccc(OC)cc1 | 2.654%
Cc1cc(C(=O)NCCN2CCCCC2C)nn1C(C)(C)C (configuration not stated) | 107.2%
O=C(CCc1ccsc1)NS(=O)(=O)Cc1ccon1 | -50.57%
Cc1cc(C)n(CC2CCCN2C(=O)c2cccc3[nH]ncc23)n1 (configuration not stated) | -3.123%
O=C(Cc1cccc(F)c1)NCCNCC1CNc2ccnn2C1 (configuration not stated) | 0.2613%
CC(C)NS(=O)(=O)c1cc(C(=O)O)cc(-c2ccc(CN(C)C)cc2)c1 | -14.22%
COc1ccccc1[C@@H]1CN(C(=O)c2csc(C)n2)C[C@H]1C(=O)O | -8.955%
CCSCCC(C)NC(=O)Nc1cccn(C)c1=O (configuration not stated) | -9.489%
CCN1CC2(CCC1=O)CCN(c1ccc(C(C)=O)cn1)CC2 | 0.06704%
CCOc1cc(C(=O)N(C)C)ccc1NC(=O)C(C)c1ccsc1 (configuration not stated) | -4.912%
O=C(O)C(F)(F)F.O=C(O)c1c(-c2ccoc2)ncc2c1CCN(C1CCOC1)C2 (configuration not stated) | -27.15%
Cc1cc(C)c(CN2CCCC23Cc2ccccc2CNC3=O)c(C)c1 (configuration not stated) | 111.5%
Cn1cccc1C(=O)NC[C@H]1C[C@@H]2CN(C(=O)c3ccco3)C[C@@H]2O1 | 102.1%
Cc1cc(C[C@@H]2CCC[C@H]2NCc2cc(C)c(O)c(C)c2)on1.O=C(O)CC(O)(CC(=O)O)C(=O)O | -7.471%
Cc1noc(C)c1-c1cc(CCC2CN(C(=O)CN)CCO2)ncn1 (configuration not stated) | 152%
Cc1ccccc1CS(=O)(=O)CC(=O)N(C)Cc1ccccc1 | -7.305%
CCNC(=O)CN1CCCN(C(=O)C2CCCc3[nH]ncc32)CC1 (configuration not stated) | 2.738%
O=C(Cc1ccccn1)N1CCC2(CC1)CN(c1ccccn1)CCO2 | 1.035%
COc1ccc2[nH]nc(CN3CCC(C(C)N4CCCC4)CC3)c2c1 (configuration not stated) | -10.16%
CC(C)c1nc(C2CCCN2Cc2ccncc2Cl)no1 (configuration not stated) | 81.18%
CC(C)N1CCC[C@H]1C(=O)NCC1CCN(c2cnn(C)c(=O)c2)CC1 | -21.78%
CN(C)c1ccccc1C(=O)N1C[C@@H](CN2CCOCC2)[C@@H](CO)C1 | 9.943%
O=C(c1c[nH]nc1-c1cccc(F)c1)N1CCNC(c2ccccc2)C1 (configuration not stated) | 39.59%
COCC1CN(S(=O)(=O)N(C)C)Cc2cnn(CC3CCCC3)c21.O=C(O)C(F)(F)F (configuration not stated) | -5.811%
CNC(=O)c1cc2c(nc1NCC(C)C)CCN(C)CC2.O=C(O)C(F)(F)F.O=C(O)C(F)(F)F | -3.691%
Cn1ncc2c1C(COCC1CC1)CN(S(=O)(=O)C1CC1)C2 (configuration not stated) | -3.815%
